The list is not random: actives were taken first. Their share in the collection is about 9.4%.
Rab9 prom act: activators of Rab9 promoter; AID 485297; 320,000 tested, 2.8% active; Potency, µM (series often up to 9.22 µM), most hits filed as activators; Huh7 Rab9 promoter-luciferase reporter, luminescence, 24 h; also: nearly all actives have a fitted effect of over 60% in size
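Huh7 cells stably carrying a Rab9 promoter-luciferase reporter, 1500 cells per well in OP-MEM I with 10% FBS, treated with compound 24 hours at 37C. Luciferase activity read by luminescence after 10 minutes with Amplite reagent.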
FLuc modulator: firefly luciferase modulation, counter-screen for miR-21 project. P08659. purified FLuc, Km substrates, luminescence inhibition. Potency, µM (doses to about 57.5 µM), hits mostly inhibitors. 360,000 tested, 6.9% active. AID 588342; also: nearly all actives have a fitted effect of over 55% in size
Target sequence (P08659 whole entry, looked up): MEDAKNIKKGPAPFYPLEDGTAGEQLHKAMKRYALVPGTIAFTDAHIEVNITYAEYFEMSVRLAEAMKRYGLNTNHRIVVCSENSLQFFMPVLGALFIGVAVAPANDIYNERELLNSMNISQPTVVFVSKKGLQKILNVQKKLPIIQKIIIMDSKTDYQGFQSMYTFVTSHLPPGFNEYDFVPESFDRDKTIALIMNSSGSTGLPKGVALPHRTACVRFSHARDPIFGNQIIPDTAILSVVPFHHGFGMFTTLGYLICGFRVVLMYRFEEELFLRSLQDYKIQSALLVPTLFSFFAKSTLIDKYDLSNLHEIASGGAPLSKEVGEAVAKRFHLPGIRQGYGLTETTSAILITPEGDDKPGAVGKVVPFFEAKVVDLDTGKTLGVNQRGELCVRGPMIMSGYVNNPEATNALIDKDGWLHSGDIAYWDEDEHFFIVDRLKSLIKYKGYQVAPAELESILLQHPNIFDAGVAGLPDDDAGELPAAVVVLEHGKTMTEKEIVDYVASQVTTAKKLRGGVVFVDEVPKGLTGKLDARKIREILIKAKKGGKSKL
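Purified P. pyralis luciferase, 10 nM final, with Km-level 10 uM D-luciferin and 10 uM ATP in 50 mM Tris acetate pH 7.5, 10 mM Mg acetate, 0.01% Tween-20, 0.05% BSA; 6-point qHTS titration about 60 µM downward; luminescence read.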
SMN2 splice enh: enhancers of SMN2 splice variant expression; HEK293 SMN2-luciferase splicing reporter, luminescence, 30-36 h; Potency, µM (series often up to 46.1 µM), most hits filed as activators; 210,000 tested, 2.8% active; AID 1458; also: nearly all actives have a fitted effect of over 55% in size
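HEK293 cells carry an SMN2 […]–luciferase reporter in which exon 7 inclusion puts luciferase in frame. Cells were plated 10-12 h before compound addition, then incubated 30-36 h at 37C. ONE-Glo luminescence was read; sodium butyrate at 4.5 mM final served as control.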
ELG1 genotox: induces genotoxicity in HEK293T cells with luciferase-tagged ELG1. HEK293T ELG1-luciferase reporter, luminescence, 16 h. Potency, µM (highest dose often 46 µM), actives largely listed as activators. 330,000 tested, 1.3% active; also: nearly all actives have a fitted effect of over 60% in size
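HEK293T cells expressing luciferase-tagged ELG1 were exposed to compound or DMSO vehicle for 16 hr at 37 °C and 5% CO2. Luciferase activity was then measured with ONE-Glo after 30 min at room temperature.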
ELG1 DNA repair: blocks ELG1-dependent DNA repair in HEK293T cells; Potency, µM (doses to about 46.1 µM), usual class: inhibitors; AID 504467; HEK293T ELG1-luciferase reporter, luminescence, 16 h; DNA damage induced by 5-fluorouridine; 330,000 tested, 2.3% active; also: nearly all actives have a fitted effect of over 55% in size
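Cells (2,000 per well) received 5-fluorouridine plus test compound or DMSO and were incubated 16 hr at 37 °C, 5% CO2. Luciferase activity was read by luminescence 30 min after ONE-Glo addition; signal suppression marked inhibition of damage-induced ELG1 function.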
NPC1 promoter act: activates the NPC1 promoter. AID 485313. Potency, µM (titrated, usually from 9.22 µM), hits mostly activators. Huh7 NPC1 promoter luciferase reporter, 24 h. 320,000 tested, 2.4% active; also: nearly all actives have a fitted effect of over 60% in size
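Readout is luciferase luminescence, reflecting NPC1 promoter activation in stably transfected Huh7 cells after 24 h compound exposure at 37 °C in reduced-serum medium with 10% FBS.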
A number is an active result; 0 = inactive; ? = inconclusive; - = not tested or not shown; [ ] = dose if it differs, or a comment. Calls follow the shape of the dose curve; as a rule, active = well fitted curve in the direction sought with a large enough effect; inconclusive = small, poorly fitted or top-dose-only effect, or another doubt; inactive = no such curve, though single readings can be large; an effect the other way counts as inactive or inconclusive.

SMILES | Rab9 prom act | FLuc modulator | SMN2 splice enh | ELG1 genotox | ELG1 DNA repair | NPC1 promoter act
COc1cc(NC(=O)CCc2c(C)nc3c(-c4ccc(F)cc4)c(C)nn3c2C)cc(OC)c1OC | - | 0 | 0 | - | - | -
O=C(CSc1nnc(-c2ccccc2Cl)o1)Nc1ccccn1 | 0.562µM | 0 | - | ? | ? | ?
O/N=C/c1ccc(OCc2ccccc2)c(Br)c1 | 3.2µM | 7.6µM | 16µM | 15µM | ? | 0
O=C(NCc1ccco1)c1cc(=O)c2ccccc2o1 | 0 | 0 | 0 | 0 | 0 | 0
COc1cccc(/C=C2\SC(=S)N(CC3CCCO3)C2=O)c1 (configuration not stated) | 0 | 10.7µM | 0 | 0 | ? | 0
COc1ccc(CNc2ccc3c(c2)nc(C)n3C)cc1 | 1.4µM | 9.5µM | 11µM | ? | ? | 2.5µM
COc1ccc2nc(SCC(C)=O)c(C#N)cc2c1 | 1µM | 1.07µM | 2µM | 2.06µM | ? | ?
COc1cc(C(=O)NNC(=O)c2ccc3c(c2)OCCO3)cc(OC)c1OC | - | - | - | 0 | 0 | -
CCCNC(=O)c1ccccc1NC(=O)COc1cccc2c1OC(C)(C)C2 | 0 | 0 | - | 0 | 15µM | 0
CCOC(=O)c1c(C)[nH]c(C(=O)CN2C(=O)NC(C)(c3ccc4ccccc4c3)C2=O)c1C (configuration not stated) | 0 | 0 | 0 | 0 | 16.4µM | 0
CN(C)S(=O)(=O)c1cccc(NC(=O)/C=C/c2ccc(S(=O)(=O)N3CCOCC3)cc2)c1 | 0 | 0 | - | 0 | 23µM | 0
COc1ccccc1C(=O)Nc1ccc(OCC(=O)N2CC(C)CC(C)C2)cc1 (configuration not stated) | 0 | 11µM | - | 0 | 0 | 0
O=C(CN1CCN(C(=O)c2ccc(-c3nc4ccccc4s3)o2)CC1)Nc1ccccc1Cl | 0 | ? | - | 0 | ? | 0
Cc1ccccc1Nc1nnc(-c2ccc(C)c(S(=O)(=O)N3CCCCC3)c2)c2ccccc12 | - | 0 | 0 | - | - | -
O=c1c(-c2cccs2)nc2cnc(Oc3cccc(Cl)c3)nc2n1C[C@H]1CCCO1 | - | - | 0 | - | - | -
Cc1[nH]c2ccccc2c1C(=O)CSc1nc2cc(S(=O)(=O)N3CCCCC3)ccc2o1 | 0 | 0 | 0 | 0 | 15µM | 0
C/C=C\C(=O)Nc1cccc(C2=NOC3(C2)C[C@H](C(N)=O)N(C(=O)/C=C/CC)C3)c1 (some centres not stated) | 0 | 0 | - | 0 | 0 | 0
CC(=O)N1CCN(Cc2nc3cc(NC(=O)c4ccc(Cl)cc4)ccc3n2C)CC1 | 0 | ? | 0 | 0 | 21µM | 0
N#Cc1ccc(C(=O)Nc2ccc(Cl)c(-c3nc4cc(Cl)ccc4o3)c2)c(F)c1 | - | 0 | 0 | - | - | -
CCC(=O)N1CCc2cc(Br)cc(S(=O)(=O)N3CCC(C(=O)NC(C)(C)C)CC3)c21 | 0 | 0 | 0 | 0 | 7.3µM | 0
COc1ccc(CN(Cc2cc3cc4c(cc3[nH]c2=O)OCO4)C(=O)NC2CCCCC2)cc1 | 0 | 0 | 0 | 0 | 16.4µM | 0
CCN(CC)c1ccc(C(=S)NC2CCCCC2)cc1 | 0 | 15.1µM | ? | ? | 0 | 0
C=C(C)C(=O)Nc1cccc(C2=NOC3(C2)C[C@@H](C(N)=O)N(C(=O)C(=C)C)C3)c1 (some centres not stated) | 0 | 0 | - | 0 | 0 | 0
O=C(Nc1cc(Cl)ccc1Cl)c1ccco1 | 0 | 0 | - | 0 | ? | 0
Cc1cc2ncn(CC(=O)O)c2cc1C | - | - | 0[9.22 µM] | - | - | -
SMILES | Rab9 prom act | FLuc modulator | SMN2 splice enh | ELG1 genotox | ELG1 DNA repair | NPC1 promoter act
CCOc1ccc2nc(NC(=O)NC3CCCCC3)sc2c1 | ? | ? | 0 | ? | ? | ?
Cc1ccc(C(=O)Nc2ccc3oc(-c4ccc(C(C)(C)C)cc4)nc3c2)cc1 | - | ? | 0 | - | - | -
Cc1ccc(Nc2nnc(SCC(=O)NCc3ccco3)s2)cc1 | 0 | 13.5µM | 0 | 0 | 0 | 0
COc1ccc(C(=O)N/N=C/c2ccc(N3CCOCC3)s2)cc1OC | 0 | 0 | - | 0 | 0 | 0
O=C(N/N=C/c1ccccc1Cl)c1n[nH]c2c1CCCC2 | ? | 0.21µM | 0.35µM | 0.29µM | ? | 0.63µM
CCCCOc1ccc2ccccc2c1C=O | 0 | 21µM | 0 | 0 | ? | 0
Clc1ccc(N=c2ssnc2Cl)cc1 | 0 | ? | 0 | 0 | 16.4µM | 0
Cc1cc(NC(=O)c2ccco2)ccc1-n1cnnn1 | ? | 21µM | 0 | ? | ? | ?
COc1ccccc1/C=C/C(=O)N1CCN(S(=O)(=O)c2cccs2)CC1 | - | - | - | 0 | 21µM | -
CCC(C(=O)NCCc1ccccc1)n1nc(C)c2sc3ccccc3c2c1=O (configuration not stated) | - | 19µM | - | - | - | -
CCOc1cc(-c2nc3ccccc3s2)ccc1O | 0 | 15µM | - | ? | ? | ?
COc1ccccc1-c1coc2cc(O)cc(O)c2c1=O | ? | 21µM | 0 | 16µM | ? | 0
Cc1nn2c3c(cnc2c1-c1ccc(F)cc1)C(=O)CC(c1ccccc1)C3 (configuration not stated) | - | 0 | 0 | - | - | -
O=C(Nc1ccc(OC(F)(F)F)cc1)Nc1cccc([N+](=O)[O-])c1 | 0 | 23.9µM | - | 0 | ? | 0
COc1ccc(S(=O)(=O)NCCc2csc3nc(-c4cccc(C)c4)nn23)cc1F | - | 0 | - | - | - | -
Cc1ccc(CNC(=O)c2oc3ccc(S(=O)(=O)N4CCOCC4)cc3c2C)cc1 | 0 | 0 | 5.62µM | 0 | ? | 0
O=C(C1=C[C@@H](c2coc3ccccc3c2=O)C[C@@H](OCc2ccc(CO)cc2)O1)N1CCN(Cc2ccc3c(c2)OCO3)CC1 | 0 | 0 | - | 0 | ? | 0
O=C(Nc1nc2nccc(-c3ccccc3)n2n1)c1ccccc1 | 2.5µM | ? | - | ? | ? | 2.8µM
C(=N\N1CCOCC1)/c1nc(-c2ccccc2)n2ccccc12 | 0 | 0 | 0 | 0 | 0 | 0
CCN(CC)S(=O)(=O)c1ccc(N2CCc3ccccc3C2)nc1 | 0 | ? | - | 0 | 0 | 0
CCC1CN(C(=O)N2CCC(C(=O)NCCc3ccccc3Cl)CC2)c2cc(C)ccc2O1 (configuration not stated) | - | 0 | - | - | - | -
CC(OC(=O)/C=C/c1ccc2ccccc2n1)C(=O)NCc1ccccc1 (configuration not stated) | 0 | 9.5µM | - | 0 | 0 | 0
O=C(CCCc1nc(-c2ccccc2Cl)no1)NC1CCCCC1 | 0 | 0 | 0 | 0 | 0 | 0
Cc1ccccc1NCc1cccn1-c1nnc(N2CCC(C)CC2)s1 | - | 0 | - | - | - | -
CNC(=O)c1c(NC(=O)c2ccc3ncsc3c2)sc(C)c1C | 0 | ? | - | 0 | 0 | 0
Cc1csc(NC(=O)CSCC(=O)O)c1-c1nc2ccccc2s1 | 0 | 0 | - | 0 | ? | 0
COc1ccc(NC(=O)c2cc(F)c(F)cc2Cl)cc1Cl | ? | 13.5µM | - | ? | ? | ?
